TIM10 inh: growth inhibitors of TIM10 yeast strain | inhibition, % at 10 µM | S. cerevisiae TIM10 strain growth, BacTiter-Glo luminescence, 24 h | 330,000 tested, 1.4% active;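 active = inhibition of 40% or more at the single tested concentration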;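 note: wild-type TIM10 isogenic control strain grown at permissive 25 °C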
tim23-1 inh: tim23-1 yeast growth inhibition; S. cerevisiae tim23-1 growth, BacTiter-Glo luminescence, 24 h; inhibition, % at 20 µM; 330,000 tested, 1.3% active; AID 463212;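 active = growth inhibition of the mutant yeast at or above 50%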;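 note: temperature-sensitive mutant grown at 25 °C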
NLRP3 yeast inh: NALP3 inhibition in yeast; Yeast reconstituted NLRP3/ASC/caspase-1, beta-gal luminescence, 24 h; inhibition, % at 10 µM; 330,000 tested, 0.39% active;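 active = inhibition of 50% or more; inactive = inhibition below 50%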
NALP1 yeast inh: NALP1 inhibition. inhibition, % at 10 µM. 280,000 tested, 0.61% active. S. cerevisiae NALP1/ASC/caspase-1 growth, X-gal OD620, 72 h; in the data active = inhibition mostly above about 24%, no sharp cut-off; inactive = mostly below about 32%
PfHsp90 set2: reduces growth (ATP signal) of yeast expressing P. falciparum Hsp90; S. cerevisiae expressing PfHsp90, BacTiter-Glo ATP, 48 h; yeast lacking PDR1 and PDR3 efflux regulators; 310,000 tested, 0.32% active; AID 504621; inhibition, % at 9.4 µM;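 active = every replicate shows inhibition above about 80%, whatever the replicate mean, limit read from the data; inconclusive = mean inhibition reaches the set limit but some replicate falls short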
tim10-1 inh: tim10-1 yeast growth inhibition | S. cerevisiae tim10-1 ts strain growth, BacTiter-Glo, 24 h | inhibition, % at 20 µM | 330,000 tested, 2.2% active;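 active = inhibition of at least 40%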;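 note: mutant grown at 25 °C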
tim10-1 confirm: confirmation of tim10-1 mutant yeast growth inhibitors. AID 463213. shares compounds with tim10-1 inh. S. cerevisiae tim10-1 ts strain growth, BacTiter-Glo, 24 h. inhibition, % at 20 µM. 7,400 tested, 56% active;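 active = inhibition of yeast growth at or above a set limit in either of two repeat tests at 20 µM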;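 note: tim10-1 mutant grown at permissive 25 °C to find synthetic lethal compounds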
tim10 confirm: confirmation of TIM10 yeast growth inhibitors; shares compounds with TIM10 inh; S. cerevisiae tim10 strain growth, BacTiter-Glo luminescence, 24 h; inhibition, % at 10 µM; 4,600 tested, 63% active;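 active = inhibition of yeast growth at or above a set limit in either of two replicates at 10 µM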; note: this counterscreen used the strain with wild-type TIM10
Large screens that a line does not name were inactive (follow-up assays come after a bar, where shown). The list is not random: actives were taken first. Their share in the collection is about 4.1%.

COc1ccc(C(=O)n2cc(C(=O)c3cc(C)ccc3O)cn2)cc1	none
CCN(CC)CCN(C(=O)c1ccc(S(=O)(=O)N(C)C2CCCCC2)cc1)c1nc2ccc(OC)cc2s1	TIM10 inh 48, tim10-1 inh 59 | tim10-1 confirm 42 | tim10 confirm 38
NC(=O)/C=C/C(=O)Nc1ccc(Cl)cc1	TIM10 inh 55, NALP1 yeast inh 79, tim10-1 inh 61 | tim10-1 confirm 61 | tim10 confirm 56
CCN(CC)C(=O)CSc1nsc(SCC(=O)N(CC)CC)c1C#N	none
COc1ccccc1N(C)S(=O)(=O)c1ccc(C(=O)Nc2ccc(N3CCOCC3)cc2)cc1	tim10-1 inh 47 | tim10-1 confirm 33
COc1ccc(NC2CCCN(C(=O)c3ccc(C(C)=O)cc3)C2)cc1 (centres undefined)	none
CCC(=O)Nc1cccc(C(=O)/C=C/c2ccc(F)cc2)c1	TIM10 inh 47, tim10-1 inh 48 | tim10-1 confirm 43 | tim10 confirm inactive
Cc1ccc(OCC(=O)NNC(=O)C(C)Sc2ncnc3sc(C)c(C)c23)cc1 (centres undefined)	TIM10 inh 54.8, tim10-1 inh 42.0 | tim10-1 confirm 41.8 | tim10 confirm inactive
CSCCC(NS(=O)(=O)c1ccc(C)cc1)C(=O)NC1CCCCCC1 (centres undefined)	none (no result: NALP1 yeast inh)
Cc1nn(Cc2ccc(C(=O)NN)cc2)c(C)c1Cl	none
Cc1cc(NCCOCCO)n2ncc(-c3ccc(Cl)cc3)c2n1	TIM10 inh 42, tim10-1 inh 57 | tim10-1 confirm 44 | tim10 confirm 50
Cc1ccc(S(=O)(=O)/N=C2/NC(=O)/C(=C/c3ccc(Br)o3)S2)cc1	none
COc1cc(/C=C/C(=O)OCC(=O)N(C)Cc2ccccc2)ccc1O	none (no result: NALP1 yeast inh)
O=C1c2ccccc2NC(c2ccc(-c3ccccc3F)o2)N1O (centres undefined)	none (no result: NALP1 yeast inh, PfHsp90 set2)
COc1ccc(/C=C(\C#N)C(=O)N2COCC2(C)C)cc1	tim10-1 inh 46.6 | tim10-1 confirm 31.3
COc1cc2c(cc1NC(=O)c1ccncc1)oc1ccccc12	TIM10 inh 42, tim10-1 inh 46 | tim10-1 confirm inactive | tim10 confirm 47
O=C(c1ccccc1Nc1ccc(SC(F)F)cc1)N1CCCCCC1	TIM10 inh 51, tim10-1 inh 44 | tim10-1 confirm 34 | tim10 confirm 33
O=C(Nc1cccc(-c2cnc3ccccc3n2)c1)c1ccco1	none
O=C1C(Cl)=C(Nc2ccc(O)cc2)C(=O)c2ccccc21	TIM10 inh 44.9, tim10-1 inh 48.9 | tim10-1 confirm 44.6 | tim10 confirm 51.5
Cc1ccc(NC(=O)c2sc3nc(CCl)[nH]c(=O)c3c2C)c(C)c1	none (no result: TIM10 inh, tim23-1 inh, NLRP3 yeast inh, tim10-1 inh)
CC(NS(=O)(=O)c1ccc2c(c1)CC(=O)N2C)c1ccccc1 (centres undefined)	none
COc1ccc2c(c1)OC[C@H]1[C@H]2N2C(=O)c3cc(OC)ccc3NC(=O)[C@@]2(C)[C@H]1c1ccccc1	PfHsp90 set2 113, tim10-1 inh 44 (no result: NALP1 yeast inh) | tim10-1 confirm inactive
Cc1cccc(Cc2cnc(NC(=O)C3=NCCN3)s2)c1	none (no result: PfHsp90 set2)
CCCCCCOc1ccc(N2C(=O)CC(N3CCN(CCN=CC4=C(O)CC(C)(C)CC4=O)CC3)C2=O)cc1 (centres undefined)	none
N/C(=N\OC(=O)CCCOc1ccccc1)c1cccc(Br)c1	none
CCCCCC(=O)NC(=S)Nc1ccccc1C(=O)OC	TIM10 inh 43, tim10-1 inh 40 | tim10-1 confirm inactive | tim10 confirm 34
O=C(O)c1cccc(-c2ccc(/C=N/NC(=O)C3COc4ccccc4O3)o2)c1 (centres undefined)	none
COc1ccc(NC(=O)N(C)C[C@H]2Oc3ccc(NS(=O)(=O)c4ccccc4)cc3C(=O)N([C@H](C)CO)C[C@@H]2C)cc1	none (no result: TIM10 inh, tim23-1 inh, NLRP3 yeast inh, NALP1 yeast inh, tim10-1 inh)
Nc1nnnn1/N=C/C(Br)=C/c1ccccc1	TIM10 inh 55, tim10-1 inh 46 | tim10-1 confirm 48 | tim10 confirm 53
CN(C)S(=O)(=O)Oc1cccc(C(=O)Nc2cccc(Cl)c2)c1	TIM10 inh 77, tim10-1 inh 55 (no result: PfHsp90 set2) | tim10-1 confirm 46 | tim10 confirm 72
O=C(NN1C(=O)/C(=C/c2ccc(O)cc2)SC1=S)c1cccc(O)c1	none
CC(=O)Nc1ccc(C(=O)OCc2ccccc2Cl)cc1	TIM10 inh 42, tim10-1 inh 54 | tim10-1 confirm inactive | tim10 confirm 34
COc1ccc(-c2cn[nH]c2-c2ccc(OCc3ccc([N+](=O)[O-])cc3)cc2O)cc1	TIM10 inh 42, tim10-1 inh 47 | tim10-1 confirm inactive | tim10 confirm inactive
Cc1onc(-c2ccccc2Cl)c1C(=O)O/N=C(\N)c1ccccc1	TIM10 inh 55, tim10-1 inh 49 | tim10-1 confirm 63 | tim10 confirm 45
O=C(COn1nnc2ccc(Cl)cc21)NC12CC3CC(CC(C3)C1)C2	tim10-1 inh 40 | tim10-1 confirm 32
COc1ccc(Nc2cc(C)nc(NCc3ccccc3)n2)cc1	none
O=c1ccc2cc(S(=O)(=O)N3CCN(c4cc(Cl)ccc4Cl)CC3)ccc2o1	TIM10 inh 42, tim10-1 inh 42 (no result: PfHsp90 set2) | tim10-1 confirm inactive | tim10 confirm 39
CCc1ccc(NC(=O)c2noc(C(C)C)c2[N+](=O)[O-])cc1	TIM10 inh 46, tim10-1 inh 52 | tim10-1 confirm 44 | tim10 confirm 33
CC1CCN(c2nc3nonc3nc2Nc2ccc(F)cc2)CC1	TIM10 inh 45, tim10-1 inh 41 | tim10-1 confirm 44 | tim10 confirm inactive
CCOc1cc2c3c(c1)C1(Nc4ccccc4S1)C(=O)N3C(C)(C)CC2C (centres undefined)	TIM10 inh 47, tim10-1 inh 49 | tim10-1 confirm 48 | tim10 confirm 32
Cc1nc2ccccn2c1C(=O)/C=C/c1ccc(F)cc1	TIM10 inh 40.1, tim10-1 inh 49.5 (no result: PfHsp90 set2) | tim10-1 confirm 36.7 | tim10 confirm 43.0
O=C(CCCCCn1c(=O)[nH]c2ccsc2c1=O)NCc1cccs1	none (no result: PfHsp90 set2)
Cc1cccc(N2CCN(C(=O)C3CCN(S(=O)(=O)c4cccc5cccnc45)CC3)CC2C)c1 (centres undefined)	none
COc1ccc(/C=N/NC(=O)c2nc(-c3ccccc3)cc(-c3ccccc3)n2)cc1	none
Cc1ccc2cc3cc(C(=O)NCCCN4CCc5ccccc5C4)oc3nc2c1	TIM10 inh 64, NALP1 yeast inh 46, tim10-1 inh 51 | tim10-1 confirm 35 | tim10 confirm inactive

Bioassay records (PubChem)
